# This is a sample that favours compounds with a hit; in the whole collection about 4.7% have one here.
# GALC G270D up = galactocerebrosidase G270D activity enhancement, cell-based; 145M-Twi-hGALC-G270D cells (Twitcher mouse brain line with human GALC G270D), HMU-beta-Gal fluorescence, 48 h; Potency, µM (doses to about 57.5 µM), actives largely listed as activators; actives 0.1% (n = 45,000); AID 1159614; further: potency means the concentration at half of the fitted maximal effect; 0% is about no effect; nearly all actives have a fitted effect of over 65% in size
#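 Mutant human GALC (G270D), stably expressed in a Twitcher mouse brain cell line lacking endogenous GALC, is measured in live-treated cells via 6-hexadecanoylamino-4-methylumbelliferyl-β-galactoside hydrolysis (0.1 mM final, pH 5.2) with fluorescent detection.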
# FH mod = Identification of activators of human fumarate hydratase by quantitative high-throughput screening; Potency, µM (top dose mostly 79.9 µM), for the others: at the highest dose activity change, negative = inhibition, actives largely listed as inhibitors; actives 0.22% (n = 54,000); Fumarate hydratase, mitochondrial (Homo sapiens), P07954; FH coupled MDH/diaphorase resazurin fluorescence, 15 min; further: potency means the concentration at half of the fitted maximal effect; on the % scale 0 is the no-effect control and ±100 the full control effect; the screen sought activators but most active calls are inhibition curves; nearly all actives have a fitted effect of over 45% in size
# NTMT1 inhibitor = NTMT1 methyltransferase inhibition; actives 2.5% (n = 59,000); Q9BV86; Potency, µM (series often up to 114 µM), without a hit: at the top dose activity change, negative = inhibition, actives largely listed as inhibitors; NTMT1 MTase-Glo SAH luminescence, purified enzyme;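 further: potency means the concentration at half of the fitted maximal effect; plate controls were DMSO vehicle for no effect and no enzyme for full effect; nearly all actives have a fitted effect of over 65% in size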
# Target sequence (Q9BV86 whole entry, looked up): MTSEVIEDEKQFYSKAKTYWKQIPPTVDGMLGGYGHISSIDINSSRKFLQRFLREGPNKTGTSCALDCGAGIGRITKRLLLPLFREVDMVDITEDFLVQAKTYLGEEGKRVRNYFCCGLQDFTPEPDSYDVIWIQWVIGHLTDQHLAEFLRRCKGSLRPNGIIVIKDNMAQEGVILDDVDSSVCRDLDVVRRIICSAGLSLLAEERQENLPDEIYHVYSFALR
# DRV1 agonist = agonists of human resolvin D1 receptor DRV1 (GPR32) | actives 2.5% (n = 48,000) | activation, % at 76.9 µM | O75388 | CHO-K1 GPR32 beta-arrestin PathHunter luminescence, 90 min; zero percent set by DMSO-only wells;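 active means activation of at least 60% and not above a set upper limit, about 1 call in 100 departs from these limits; inconclusive means activation of 40% to 60%, or above that upper limit; inactive means activation under 40%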; further: 0% is about no effect
# Target sequence (O75388 whole entry, looked up): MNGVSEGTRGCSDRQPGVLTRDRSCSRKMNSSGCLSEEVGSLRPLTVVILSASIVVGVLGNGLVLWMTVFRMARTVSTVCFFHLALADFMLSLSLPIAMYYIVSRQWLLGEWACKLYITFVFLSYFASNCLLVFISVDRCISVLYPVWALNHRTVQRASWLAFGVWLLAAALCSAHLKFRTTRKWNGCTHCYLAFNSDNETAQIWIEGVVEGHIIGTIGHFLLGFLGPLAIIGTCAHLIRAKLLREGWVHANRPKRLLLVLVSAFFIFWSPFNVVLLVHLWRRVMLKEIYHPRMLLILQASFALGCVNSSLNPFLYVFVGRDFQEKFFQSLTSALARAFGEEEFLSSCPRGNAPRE
#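 Luminescent readout of beta-Gal complementation quantifies ligand-induced beta-arrestin association with GPR32 in CHO-K1 cells; 90 min compound incubation at 37 °C, detection 1 h at room temperature.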
# HTT-AS act = activates huntingtin-antisense promoter activity; HEK293 HTT-AS promoter firefly luciferase reporter, 24 h; response scale: percent change from vehicle, -100% = no light; Potency, µM (doses to about 57.5 µM), without a hit: at the top dose activity change, positive = activation, usual class: activators; actives 0.24% (n = 48,000); AID 1508624; further: potency means the concentration at half of the fitted maximal effect; nearly all actives have a fitted effect of over 55% in size
#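 HEK293 luciferase promoter-reporter cells (2,500/well) plated 24 h, then compounds added at up to 57.5 uM final for 24 h at 37 °C. Firefly luminescence by Dual-Glo, normalized to vehicle (0%) and zero RLU (-100%).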
# HTT prom inh = HTT promoter inhibition; AID 1508623; Potency, µM (doses to about 57.5 µM), for the others: at the highest dose activity change, negative = inhibition, actives largely listed as inhibitors; actives 0.93% (n = 48,000); HEK293 HTT promoter firefly luciferase reporter, 24 h; further: potency means the concentration at half of the fitted maximal effect; nearly all actives have a fitted effect of over 50% in size
#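 Luminescence was read after Dual-Glo reagent and a 10 min room-temperature incubation. Values were normalized to vehicle (0% activity) and zero RLU (-100% activity). Reporter HEK293 cells had been exposed to compounds (up to 57.5 uM final) for 24 h.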
# * = called active by the depositor; i = inactive; ? = inconclusive; . = not tested or not shown; ! = not active in a repeat; [ ] = dose if it differs, or a comment. Unless noted, the call rests on the fitted dose curve; in most records, active means well fitted curve in the direction sought with a large enough effect; inconclusive means small, poorly fitted or top-dose-only effect, or another doubt; inactive means no such curve, though single readings can be large; an effect the other way counts as inactive or inconclusive.
SMILES,GALC G270D up,FH mod,NTMT1 inhibitor,DRV1 agonist,HTT-AS act,HTT prom inh
COc1ccc(C)cc1NC(=O)Cn1c(=O)oc2cc(S(=O)(=O)NCc3ccccc3)ccc21,i,2%,9%,-1,-35%,?
O=C(Nc1ccc(Cl)cc1)C1CCCN(C(=O)c2cccc(-c3ccco3)c2)C1 (stereo not given),.,?,1%[57.5 µM],.,.,.
Cc1cccc(OCC(=O)Nc2ccc(-c3nc4cc(C)ccc4o3)c(O)c2)c1,i,-9%,12%,-6,0.5µM*,110%
O=c1ccc2ccc(O)c(O)c2o1,.,?,-19%[57.5 µM],12,-93%,?
CN1C(=O)N(c2cc(Cl)cc(Cl)c2)C(=O)[C@]12CN(Cc1cc(C(=O)O)cs1)C[C@H]2c1ccc(C#N)cc1,.,.,3%,.,.,.
COc1cccc(CNS(=O)(=O)c2ccc(N3CCCCS3(=O)=O)cc2)c1,i,-1%,-1%,13,-18%,16µM*
Cc1ccc(NCc2cccn2-c2nnc(N3CCC(C(=O)NCc4ccc(OC(C)C)cc4)CC3)s2)cc1,i,-15%,18%,-26,-43%,28µM*
COc1ccc(OC(=O)N(CC(=O)O)Cc2ccc(OCCc3nc(-c4ccccc4)oc3C)cc2)cc1,i,-12%[53.3 µM],-6%[57.5 µM],?,-10%,-6%
O=c1sn(-c2cccc3ccccc23)c(=O)n1Cc1ccccc1,.,5%,13µM*,.,.,.
O=c1[nH]cnc2c1ncn2[C@@H]1O[C@H](CO)[C@@H](O)[C@H]1O,i,7%,3%[57.5 µM],-17,4%,4%
CC(CC(=O)NCc1ccc(Cl)cc1Cl)CC1=NS(=O)(=O)c2ccccc2N1 (stereo not given),i,3%,15%,66*,-30%,?
Cc1cnc(-c2ccccc2N(C)C)nc1NCc1ccc(-c2cccnc2)cc1,.,.,-10%,.,.,.
Cc1nc2sc(C(N)=O)c(N)c2c(-c2ccc(Br)cc2)c1C(=O)Nc1ccc(Cl)cc1,i,-14%,-20%,88*,-49%,?
Cc1ccc(CN(C(=O)COc2ccc(C(C)C)cc2)C2CCS(=O)(=O)C2)o1 (stereo not given),i,-20%,-23%,61*,-16%,?
Cc1nc(-c2cccc(F)c2)sc1CCNC(=O)Cc1ccc(F)cc1,i,1%,?,88*,-30%,-44%
CCOC(=O)c1ccc(NC(=O)Cn2nc3c4ccccc4n(Cc4cccc(F)c4)cc-3c2=O)cc1,i,-14%,79µM*,-6,-8%,-3%
CCC(=O)NC(c1cccs1)c1cc([N+](=O)[O-])c2cccnc2c1OC (stereo not given),.,.,50µM*!,.,.,.
CCCCNc1ncc2c(-c3ccc(S(=O)(=O)N4CCOCC4)cc3)nn(C3CCC(O)CC3)c2n1 (stereo not given),.,4%,14%[57.5 µM],.,.,.
Oc1ccc(Nc2ccccc2F)c2cccnc12,.,.,28µM*,.,.,.
C#C[C@]1(O)CC[C@H]2[C@@H]3CCc4cc(O)ccc4[C@H]3CC[C@@]21C,i,-22%[53.3 µM],11µM*!,34,-21%,-6%
Cc1nc(C2=NC(c3ccccc3Cl)C3=C(CCCC3=O)N2)cs1 (stereo not given),.,.,13%,.,.,.
Cc1cccc(C(=O)Nc2ccc3oc(-c4cccc5c(Br)cccc45)nc3c2)c1,i,-10%,-1%,16,1%,-11%
COc1c(C)cc(NC(=O)c2nn(Cc3ccc(F)cc3)c3c2CN(C(=O)c2ccc[nH]2)C[C@]3(C)C(N)=O)cc1C,.,-14%[20.6 µM],?,.,.,.
Cc1nn(C)c2c1c(C(F)(F)F)cc(=O)n2CC(=O)Nc1ccc(F)cc1F,i,-18%,-4%,-5,-29%,-30%
COc1ccc(-c2nc(CSCC(=O)N3CCN(c4cccc(C)c4C)CC3)c(C)o2)cc1OC,i,?,-10%,5,-61%,13µM*
SMILES,GALC G270D up,FH mod,NTMT1 inhibitor,DRV1 agonist,HTT-AS act,HTT prom inh
COc1cc(OC)cc(-c2cc3nc(C)c(CCC(=O)NCCc4cccc(C)c4)c(C)n3n2)c1,i,-25%,9%,-7,-71%,?
Cc1ccc(NS(=O)(=O)c2ccc3[nH]c4c(c3c2)CCCC4)cc1N(C)C,i,?,1%,92*,-39%,?
O=C(O)CN1C(=O)N/C(=C\c2cccn2-c2ccc(P(=O)(O)O)cc2)C1=O,.,.,-3%,.,.,.
Cc1cc(N2CCCCC2)nc2ccc(NC(=O)c3ccc(F)cc3)cc12,i,?,1%,105*,-24%,-20%
CC(=O)Nc1sc2c(c1-c1ccc(N[S+](C)(=O)[O-])cc1)CCNC2,.,.,-2%,.,.,.
Cc1cccc(C(=O)Nc2ccc(N3CC=C(c4ccccc4C)CC3)c(C(=O)O)c2)c1,i,-5%,40µM*,10,8%,1%
O=C(O)c1cc(I)ccc1NC(=O)[C@H](Cc1ccccc1)NCc1ccccc1,.,-3%,8%[57.5 µM],.,.,.
COc1ccc(NS(=O)(=O)c2ccc(N3CCCCS3(=O)=O)cc2)cc1Cl,i,-13%,7%,12,-24%,14µM*
CSc1ccccc1-c1ccc(Nc2nc(-c3ccncc3)nc3ccccc23)cc1F,.,.,-1%[57.5 µM],.,.,.
CN(C)C(=O)COC(=O)c1cc(-c2ccc(C3CCNCC3)cc2)c2ccc(-c3ccc(C(F)(F)F)cc3)cc2c1,.,1%,?,.,.,.
COc1cccc(-c2nc(SCC(=O)Nc3ccc4c(c3)OCCO4)c(-c3ccccc3)[nH]2)c1,i,40µM*,0%,-21,-6%,?
Cc1ccccc1Nc1c(-c2cccc(N(C)C)c2)nc2ccc(Br)cn12,i,3%,7%,-23,11µM*,46%
